Laboratory results from PubChem BioAssay (NCI).
This is part of a sample that, as a whole, favours compounds with a hit. Of some 79,000 tested, about 15% had one in any assay. Values without a mark were called inactive. Active and inactive are the calls of the source. Cut-off read from the data, not from the text of the source: active = growth inhibition above about 70%; inactive = the rest.

How the values were obtained:
[1] = NCI Yeast Anticancer Drug Screen. Data for the rad50 strain (AID 155);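 note: 0% = growth of vehicle-only cultures of the same strain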; settings: S. cerevisiae rad50 strain growth inhibition, stronger effect = higher value
Procedure, shortened: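 Readout: growth inhibition relative to vehicle-treated cultures. Compound exposure was carried out in a genetically defined yeast strain deficient in DNA damage repair.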

[2] = NCI Yeast Anticancer Drug Screen. Data for the mec2-1 strain (AID 157); settings: S. cerevisiae mec2-1 strain, stronger effect = higher value
Procedure, shortened: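 Compounds were applied to mec2-1 yeast cells. Their growth was then compared with that of vehicle-treated cultures to give growth inhibition.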

[3] = NCI Yeast Anticancer Drug Screen. Data for the sgs1 mgt1 strain (AID 161);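 note: 0% = growth of cultures given vehicle only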; settings: S. cerevisiae sgs1 mgt1 strain, stronger effect = higher value
Procedure, shortened: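 Percent growth inhibition was derived by comparing compound-exposed mutant yeast with vehicle-exposed cultures. The strain carries alterations in DNA damage repair.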

[4] = NCI Yeast Anticancer Drug Screen. Data for the cln2 rad14 strain (AID 165);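 note: 0% = growth equal to vehicle treated cultures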; settings: S. cerevisiae cln2 rad14 strain, stronger effect = higher value
Procedure, shortened: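 Strain: cln2 rad14 yeast, altered in cell cycle control and DNA damage repair. Read-out: growth inhibition vs vehicle.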

[5] = NCI Yeast Anticancer Drug Screen. Data for the bub3 strain (AID 167); settings: S. cerevisiae bub3 mutant strain, stronger effect = higher value
Procedure, shortened: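 Readout: yeast growth inhibition, expressed relative to vehicle-only wells. The test organism is a mutant strain from a panel with lesions in DNA repair or checkpoint genes.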

[6] = NCI Yeast Anticancer Drug Screen. Data for the mlh1 rad18 strain (AID 175); settings: S. cerevisiae mlh1 rad18 strain growth inhibition, stronger effect = higher value
Procedure, shortened: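 A repair-deficient yeast strain is exposed to test compound, and growth is scored relative to vehicle-treated controls.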

[7] = at 5.0 µM (retest, dose inferred, filed as 0.5)
[8] = at 50.0 µM (retest, dose inferred, filed as 5.0)

SMILES	growth inhibition [1, 7] [%]	growth inhibition [1, 8]	growth inhibition ([1]; at 50.0 µM)	growth inhibition [2, 7] [%]	growth inhibition [2, 8]	growth inhibition ([2]; at 50.0 µM)	growth inhibition [3, 7] [%]	growth inhibition [3, 8]	growth inhibition ([3]; at 50.0 µM)	growth inhibition [4, 7] [%]	growth inhibition [4, 8]	growth inhibition ([4]; at 50.0 µM)	growth inhibition [5, 7] [%]	growth inhibition [5, 8]	growth inhibition ([5]; at 50.0 µM)	growth inhibition [6, 7]	growth inhibition [6, 8]	growth inhibition ([6]; at 50.0 µM)
Cc1ccc(SCc2ccc(Cl)cc2Cl)nn1	-1	64%	96.8% (active)	-16	85% (active)	94% (active)	-4	85% (active)	82.8% (active)	0	20%	25.9%	12	61%	93.8% (active)	-3%	78% (active)	94% (active)
NC(=O)N/N=C(/Cc1nc2ccccc2nc1C/C(=N/NC(N)=O)c1cccc2ccccc12)c1cccc2ccccc12	-1	9%	0.65%	-13	-7%	34.4%	-1	17%	16.8%	-5	2%	82.2% (active)	-8	-10%	0.15%	-6%	6%	8.4%
Nc1ccc(N=Nc2ccccc2)c2ccccc12	9	96% (active)	97.8% (active)	0	98% (active)	99% (active)	3	98% (active)	98.5% (active)	0	97% (active)	98.5% (active)	2	99% (active)	98.3% (active)	4%	98% (active)	97.6% (active)
CC(=O)c1c2c(cc3c1CC1(Cc4ccccc4C1=O)C3)CCC2 (stereo not given)	-4	79% (active)	36.7%	-27	88% (active)	42.8%	-36	87% (active)	60%	27	29%	46.4%	-4	89% (active)	63.8%	-11%	73% (active)	61.5%
CCCCN(CCCC)CCNc1ccc(NS(=O)(=O)c2ccccc2)c2sc3ccccc3c(=O)c12	43	96% (active)	96.8% (active)	21	95% (active)	97.8% (active)	54	96% (active)	98.2% (active)	31	96% (active)	93.3% (active)	32	94% (active)	96.4% (active)	96% (active)	94% (active)	95.3% (active)
